Results with a measured potency or affinity are listed apart.
What follows are compounds tested on Staphylococcus aureus. Conditions: Concentration 32 ug.mL-1;; ASSAY_TEST Inhibition of Bacterial Growth; detection method Absorption (OD600); MEDIA CAMHB; plate type 384well; NBS; CORNING #3640; time 18 hr.
In the case of `COc1cccc(C(=O)CSc2nnc3c(=O)n(-c4ccc(F)cc4)ccn23)c1`, the Inhibition is reported as 4.06%. Compound `Cc1ccc(-c2ccc3nnc(CCC(=O)N4CCN(C(=O)c5ccco5)CC4)n3n2)cc1C` has an Inhibition of 7.73%. `CC(C)n1c(=O)c2ccc(C(=O)NC3CCCC3)cc2n2c(=O)n(Cc3cccc(C(F)(F)F)c3)nc12` was tested, and the Inhibition was 8.2%. Compound `Cc1cc(C)cc(Nc2nc(C)cc3nn(CC(=O)Nc4ccc(C)c(F)c4)c(=O)n23)c1` has an Inhibition of 9.64%. `Cc1ccc(NC(=O)Cn2c(=O)c3nnc(C)n3c3ccccc32)cc1F` was tested, and the Inhibition was 11.98%. `Cc1ccc(Sc2nccn3c(=O)n(CC(=O)N4CCN(c5ccccc5F)CC4)nc23)c(C)c1` showed an Inhibition of 2.97%. With `CCc1nnc2ccc(S(=O)(=O)N(Cc3ccccc3F)c3ccc(OC)cc3)cn12` the Inhibition was 11.76%. Work on `CC(=O)c1ccc(NC(=O)Cn2nc3ccc(-c4ccccc4)nn3c2=O)cc1` yielded an Inhibition of 7.56%. For `COc1ccc(NC(=O)C(C)Sc2nnc3c(=O)n(-c4ccc(C)c(C)c4)ccn23)cc1` (stereo not drawn), the Inhibition was 7%. With `O=c1c2nnc(SCc3ccc(Cl)cc3)n2ccn1-c1ccc(F)c(F)c1` the Inhibition was 4.12%. `Cc1cc(C)cc(Nc2nc(C)cc3nn(CC(=O)Nc4cc(F)ccc4F)c(=O)n23)c1` showed an Inhibition of 10.55%. Work on `COc1cc(Cl)c(C)cc1NC(=O)Cn1nc2ccc(SC(C)(C)C)nn2c1=O` yielded an Inhibition of 0.92%. `CCOc1ccc(-n2ccn3c(SCC(=O)Nc4ccc(C)c(C)c4)nnc3c2=O)cc1` showed an Inhibition of -4.99%. Work on `Cc1ccc(-c2ccc3nn(CC(=O)Nc4ccc(C(C)C)cc4)c(=O)n3n2)cc1C` yielded an Inhibition of -10.47%. `O=C(Cn1nc2c(N3CCOCC3)nccn2c1=O)Nc1ccc(Cl)cc1F` was tested, and the Inhibition was 8.72%. `O=C(CSc1nc2ccccc2n2cnnc12)Nc1ccc2c(c1)OCO2` gave an Inhibition of 4.59%. Work on `CSc1ccc(CNC(=O)Cn2nc3c(Oc4cccc(C)c4C)nccn3c2=O)cc1` yielded an Inhibition of 11.62%. `COc1ccccc1Cn1c(=O)c2sccc2n2c(=O)n(CC(=O)c3ccc(C)cc3C)nc12` gave an Inhibition of -4.72%. With `CCOc1ccc(-n2ccn3c(SCC(=O)c4c(C)[nH]c5ccccc45)nnc3c2=O)cc1` the Inhibition was -0.13%. In the case of `CCc1nnc2c(S(=O)(=O)N(Cc3cccc(OC)c3)c3ccc(F)cc3)cccn12`, the Inhibition is reported as -5.69%. Work on `CCOC(=O)c1ccccc1NC(=O)Cn1nc2ccc(C(=O)Nc3ccc(OC)cc3)cn2c1=O` yielded an Inhibition of 0.2%. `CCOc1ccc(-n2ccn3c(SCC(=O)Nc4ccc(Cl)cc4)nnc3c2=O)cc1` gave an Inhibition of 4.06%. For `O=c1c2nnc(-c3ccc([N+](=O)[O-])cc3)n2ccn1-c1ccc(F)c(F)c1`, the Inhibition was -6.17%. With `COC(=O)c1ccc(NC(=O)Cn2nc3ccc(S(=O)(=O)C4CCCCC4)nn3c2=O)cc1` the Inhibition was 8.6%. With `CCOC(=O)c1ccccc1NC(=O)CSc1nnc2ccc(C(=O)Nc3cccc(F)c3)cn12` the Inhibition was 9.51%. With `O=C(CSc1nnc2c(=O)n(-c3ccc(Br)cc3)ccn12)c1c[nH]c2ccccc12` the Inhibition was 12.46%. Work on `CCN(CCCNC(=O)CCc1nnc2ccc(-c3ccc(C)c(C)c3)nn12)c1ccccc1` yielded an Inhibition of -5.09%. For `CCc1ccc(Cn2c(=O)c3sccc3n3c(SCc4cccc(C(F)(F)F)c4)nnc23)cc1`, the Inhibition was 5.26%. With `CCCc1nnc2c(=O)n(CC(=O)Nc3ccc4c(c3)OCCO4)c3ccccc3n12` the Inhibition was 2.35%. For `COc1cccc(Sc2nc3ccccc3n3c(=O)n(CC(=O)Nc4cc(C)cc(C)c4)nc23)c1`, the Inhibition was 0.14%. With `O=c1c2sccc2n2c(=O)n(Cc3ccc(F)cc3)nc2n1CCc1ccccc1` the Inhibition was 10.13%. For `O=C(CSc1nnc2c(=O)n(-c3ccccc3)ccn12)Nc1ccc(F)cc1`, the Inhibition was 5.78%. With `CCOc1ccc(NC(=O)Cn2nc3c(Sc4cccc(F)c4)nccn3c2=O)cc1` the Inhibition was 1.32%. `CCc1ccc(NC(=O)Cn2nc3ccc(SC(C)(C)C)nn3c2=O)cc1` showed an Inhibition of 4.76%. `O=C(Cn1nc2c3cc(-c4ccccc4)nn3ccn2c1=O)N1CCN(c2ccccc2F)CC1` was tested, and the Inhibition was 4.61%. Compound `Cc1nc(-c2ccccn2)cc2nn(CC(=O)Nc3ccccc3C(F)(F)F)c(=O)n12` has an Inhibition of 2.98%. In the case of `COc1ccc(NC(=O)Cn2nc3c(Oc4ccccc4)nccn3c2=O)cc1OC`, the Inhibition is reported as 1.69%. `CCC(Sc1nnc2c(=O)n(-c3ccc(F)cc3)ccn12)C(=O)Nc1cc(OC)cc(OC)c1` (stereo not drawn) was tested, and the Inhibition was 15.63%. `CCc1ccc(N(Cc2ccc(C)cc2)S(=O)(=O)c2cccn3cnnc23)cc1` was tested, and the Inhibition was 18.47%.

These compounds were tested on Escherichia coli. Conditions: Concentration 32 ug.mL-1;; ASSAY_TEST Inhibition of Bacterial Growth; detection method Absorption (OD600); MEDIA CAMHB; plate type 384well; NBS; CORNING #3640; time 18 hr.
Work on `COc1cccc(C(=O)CSc2nnc3c(=O)n(-c4ccc(F)cc4)ccn23)c1` yielded an Inhibition of 2.2%. For `Cc1ccc(-c2ccc3nnc(CCC(=O)N4CCN(C(=O)c5ccco5)CC4)n3n2)cc1C`, the Inhibition was -0.43%. Compound `CC(C)n1c(=O)c2ccc(C(=O)NC3CCCC3)cc2n2c(=O)n(Cc3cccc(C(F)(F)F)c3)nc12` has an Inhibition of 0.25%. With `Cc1cc(C)cc(Nc2nc(C)cc3nn(CC(=O)Nc4ccc(C)c(F)c4)c(=O)n23)c1` the Inhibition was -0.61%. `Cc1ccc(NC(=O)Cn2c(=O)c3nnc(C)n3c3ccccc32)cc1F` was tested, and the Inhibition was -4.13%. `Cc1ccc(Sc2nccn3c(=O)n(CC(=O)N4CCN(c5ccccc5F)CC4)nc23)c(C)c1` was tested, and the Inhibition was -4.29%. Compound `CCc1nnc2ccc(S(=O)(=O)N(Cc3ccccc3F)c3ccc(OC)cc3)cn12` has an Inhibition of -5.17%. `CC(=O)c1ccc(NC(=O)Cn2nc3ccc(-c4ccccc4)nn3c2=O)cc1` showed an Inhibition of -5.17%. With `COc1ccc(NC(=O)C(C)Sc2nnc3c(=O)n(-c4ccc(C)c(C)c4)ccn23)cc1` (stereo not drawn) the Inhibition was -4.16%. Work on `O=c1c2nnc(SCc3ccc(Cl)cc3)n2ccn1-c1ccc(F)c(F)c1` yielded an Inhibition of 3.28%. In the case of `Cc1cc(C)cc(Nc2nc(C)cc3nn(CC(=O)Nc4cc(F)ccc4F)c(=O)n23)c1`, the Inhibition is reported as 0.49%. `COc1cc(Cl)c(C)cc1NC(=O)Cn1nc2ccc(SC(C)(C)C)nn2c1=O` showed an Inhibition of 3.96%. Work on `CCOc1ccc(-n2ccn3c(SCC(=O)Nc4ccc(C)c(C)c4)nnc3c2=O)cc1` yielded an Inhibition of -21.19%. Compound `Cc1ccc(-c2ccc3nn(CC(=O)Nc4ccc(C(C)C)cc4)c(=O)n3n2)cc1C` has an Inhibition of -13.87%. In the case of `O=C(Cn1nc2c(N3CCOCC3)nccn2c1=O)Nc1ccc(Cl)cc1F`, the Inhibition is reported as 5.15%. `O=C(CSc1nc2ccccc2n2cnnc12)Nc1ccc2c(c1)OCO2` was tested, and the Inhibition was -3.46%. `CSc1ccc(CNC(=O)Cn2nc3c(Oc4cccc(C)c4C)nccn3c2=O)cc1` showed an Inhibition of 2.94%. With `COc1ccccc1Cn1c(=O)c2sccc2n2c(=O)n(CC(=O)c3ccc(C)cc3C)nc12` the Inhibition was -4.83%. In the case of `CCOc1ccc(-n2ccn3c(SCC(=O)c4c(C)[nH]c5ccccc45)nnc3c2=O)cc1`, the Inhibition is reported as -15.25%. With `CCc1nnc2c(S(=O)(=O)N(Cc3cccc(OC)c3)c3ccc(F)cc3)cccn12` the Inhibition was -8.61%. In the case of `CCOC(=O)c1ccccc1NC(=O)Cn1nc2ccc(C(=O)Nc3ccc(OC)cc3)cn2c1=O`, the Inhibition is reported as -8.03%. `CCOc1ccc(-n2ccn3c(SCC(=O)Nc4ccc(Cl)cc4)nnc3c2=O)cc1` gave an Inhibition of -5.21%. In the case of `O=c1c2nnc(-c3ccc([N+](=O)[O-])cc3)n2ccn1-c1ccc(F)c(F)c1`, the Inhibition is reported as -1.2%. `COC(=O)c1ccc(NC(=O)Cn2nc3ccc(S(=O)(=O)C4CCCCC4)nn3c2=O)cc1` was tested, and the Inhibition was -7.53%. Compound `CCOC(=O)c1ccccc1NC(=O)CSc1nnc2ccc(C(=O)Nc3cccc(F)c3)cn12` has an Inhibition of -2.64%. With `O=C(CSc1nnc2c(=O)n(-c3ccc(Br)cc3)ccn12)c1c[nH]c2ccccc12` the Inhibition was -2.65%. Compound `CCN(CCCNC(=O)CCc1nnc2ccc(-c3ccc(C)c(C)c3)nn12)c1ccccc1` has an Inhibition of -5.52%. Work on `CCc1ccc(Cn2c(=O)c3sccc3n3c(SCc4cccc(C(F)(F)F)c4)nnc23)cc1` yielded an Inhibition of -0.8%. `CCCc1nnc2c(=O)n(CC(=O)Nc3ccc4c(c3)OCCO4)c3ccccc3n12` gave an Inhibition of -7.37%. With `COc1cccc(Sc2nc3ccccc3n3c(=O)n(CC(=O)Nc4cc(C)cc(C)c4)nc23)c1` the Inhibition was 3.24%. Work on `O=c1c2sccc2n2c(=O)n(Cc3ccc(F)cc3)nc2n1CCc1ccccc1` yielded an Inhibition of 2.04%. Compound `O=C(CSc1nnc2c(=O)n(-c3ccccc3)ccn12)Nc1ccc(F)cc1` has an Inhibition of -2.43%. `CCOc1ccc(NC(=O)Cn2nc3c(Sc4cccc(F)c4)nccn3c2=O)cc1` showed an Inhibition of -8.75%. With `CCc1ccc(NC(=O)Cn2nc3ccc(SC(C)(C)C)nn3c2=O)cc1` the Inhibition was -1.87%. With `O=C(Cn1nc2c3cc(-c4ccccc4)nn3ccn2c1=O)N1CCN(c2ccccc2F)CC1` the Inhibition was -0.58%. `Cc1nc(-c2ccccn2)cc2nn(CC(=O)Nc3ccccc3C(F)(F)F)c(=O)n12` was tested, and the Inhibition was -9.66%. `COc1ccc(NC(=O)Cn2nc3c(Oc4ccccc4)nccn3c2=O)cc1OC` showed an Inhibition of -7.24%. `CCC(Sc1nnc2c(=O)n(-c3ccc(F)cc3)ccn12)C(=O)Nc1cc(OC)cc(OC)c1` (stereo not drawn) showed an Inhibition of -3.99%. `CCc1ccc(N(Cc2ccc(C)cc2)S(=O)(=O)c2cccn3cnnc23)cc1` gave an Inhibition of 2.14%.

— ChEMBL document CHEMBL4513146, “CO-ADD screening of Karazin Kharkiv National University (Ukraine) compounds”
